The source of these data is PubChem BioAssay (NCATS).

Unmarked numbers belong to inactive results. Inconclusive results are not listed. Active and inactive are the calls of the source. Unless noted, calls follow the shape of the dose curve; as a rule, active = well fitted curve in either direction with a large enough effect (not every such curve was filed as active); inconclusive = small, poorly fitted or top-dose-only effect, or another doubt; inactive = flat fitted curve, though single readings scatter. Some results are limits rather than exact numbers.

The target in experiment [1] is Lysosomal acid glucosylceramidase (Homo sapiens) (UniProt P04062). Nature of the experiment: Glucocerebrosidase-p2 (AID 348; in the data active = potency below about 10 µM; also: potency is read from the fitted curve at half-maximal effect). Particulars: purified GBA, blue fluorogenic substrate, 40 min. A digest of the protocol: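 Normal human glucocerebrosidase (0.2 nM) with blue fluorogenic substrate (80 uM final) in citrate/phosphate pH 5.9 with 10mM sodium taurocholate, 0.01% tween-20; 40 min RT, NaOH/glycine stop; fluorescence Ex 365/Em 440; AC50 from a titration from 0.6 nM upwards.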
Lysosomal acid glucosylceramidase (Homo sapiens), sequence (P04062 whole entry, looked up): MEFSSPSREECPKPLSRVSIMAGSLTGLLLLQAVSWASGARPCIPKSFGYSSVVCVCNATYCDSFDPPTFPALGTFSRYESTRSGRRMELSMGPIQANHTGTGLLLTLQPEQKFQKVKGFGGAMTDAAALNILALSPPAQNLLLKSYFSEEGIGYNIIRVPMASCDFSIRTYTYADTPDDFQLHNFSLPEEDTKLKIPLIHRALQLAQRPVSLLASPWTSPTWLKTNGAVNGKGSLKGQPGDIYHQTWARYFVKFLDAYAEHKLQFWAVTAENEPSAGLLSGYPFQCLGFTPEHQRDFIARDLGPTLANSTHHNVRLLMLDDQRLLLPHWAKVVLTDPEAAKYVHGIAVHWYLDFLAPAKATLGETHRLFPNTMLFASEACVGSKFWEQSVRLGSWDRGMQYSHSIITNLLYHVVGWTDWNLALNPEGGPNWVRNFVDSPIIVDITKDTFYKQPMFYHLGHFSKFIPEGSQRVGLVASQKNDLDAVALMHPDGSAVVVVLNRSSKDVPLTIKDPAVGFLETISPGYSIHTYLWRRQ

Experiment [2] concerns the target Glucocorticoid receptor (Homo sapiens) (UniProt P04150). The experiment can be described thus: GR-GFP Redistribution (AID 450;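 active = compounds whose dose series gives a full or clear partial fitted curve of increased nuclear translocation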; also: potency is read from the fitted curve at half-maximal effect). As to conditions: U2OS GR-GFP nuclear translocation, laser cytometry, 2 h.
The target is the same in experiment [3]. Nature of the experiment: GR-EFC Redistribution (AID 451; calls by dose curve; also: potency is read from the fitted curve at half-maximal effect). As to conditions: CHO-K1 GR-EFC translocation, beta-gal luminescence, 2 h. A digest of the protocol:
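CHO-K1 cells expressing nuclear EA and GR-ED fragments of b-gal; compounds titrated up to 46 uM final, 2 h at 37 C. GR nuclear translocation read as complemented b-gal luminescence after 1 h RT detection.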

For experiment [4], the target named is 3',5'-cyclic-AMP phosphodiesterase 4B (Homo sapiens) (UniProt Q07343). The experiment can be described thus: qHTS Assay for Inhibitors of PDE-IV (AID 607; active = well fitted activation curve with a large enough effect in the main read-out, with a control signal flat, not every such curve was filed as active; also: % of control where 0% means no effect). Particulars: HEK293 ACTOne CNG channel cells, membrane potential fluorescence; series mostly up to 22.9 µM. In short, it runs like this:
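HEK293 ACTOne cells with CNG channel (1000/well), endogenous PDE4; membrane potential dye, compounds up to 22.9 uM final. Fluorescence Ex 535/Em 590; RO 20-1724 (100 uM final) as reference.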
Background: Quantitative high-throughput screening tests each substance at several concentrations.

The nature of experiment [5]: Primary qHTS for small molecule stabilizers of the endoplasmic reticulum resident proteome: Secreted ER Calcium Modulated Protein (SERCaMP) assay (AID 1508630; active = well fitted curve in the direction sought with a large enough effect; an effect the other way counts as inactive or inconclusive; also: % is scaled to controls: 0 for no effect and ±100 for the full control effect). As to conditions: SH-SY5Y GLuc-SERCaMP (Gaussia luciferase released on ER calcium loss) secretion, thapsigargin, luminescence; series mostly up to 38.4 µM. In short, it runs like this: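 The SH-SY5Y reporter protocol was run at 3 concentrations up to 38.3 uM (primary) or 11 concentrations (follow-up): 16 h compound, 100 nM thapsigargin for 4 h, then extracellular luciferase luminescence.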

Experiment [6] can be described thus: AP1 Signaling Pathway (AID 357).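 Also: ME-180 reporter cells stimulated with EGF at its EC50 level; % is scaled to controls: 0 for no effect and ±100 for the full control effect.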 As to conditions: ME-180 AP-1-bla reporter, EGF-induced, beta-lactamase ratio, 5 h; at 7.69 µM (top of the series) unless noted. In short, it runs like this:
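First, ME-180 AP-1-bla cells were cultured overnight at 37 °C in low-serum Opti-MEM. Next, titrated compounds with EC50 EGF were incubated 5 hours. Finally, CCF4 was added for 2.5 hours and the 460/530 nm ratio recorded.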

Experiment [7] deals with Cytochrome P450 1A2 (Homo sapiens) (UniProt P05177). Nature of the experiment: p450-cyp1a2 (AID 410; calls by dose curve; also: potency is read from the fitted curve at half-maximal effect;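 as to activity change, negative = inhibition: -100% = full effect of reference inhibitor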). As to conditions: recombinant CYP1A2, luciferin-ME demethylation, luminescence; series mostly up to 57 µM. In short, it runs like this:
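O-Demethylation of luciferin 6' methyl ether by human CYP1A2 is monitored as luciferase luminescence. Substrate sits at Km (100uM); enzyme is 20nM. Values are scaled to 57 uM furafylline as maximal inhibition.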

A short description of experiment [8]: Stat Signaling Pathway (AID 446).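 Also: ME-180 cervical cancer cells given 40 pM IL-6 alongside compound; SIE-controlled beta-lactamase reporter measured as 460/530 nm FRET emission ratio; % is scaled to controls: 0 for no effect and ±100 for the full control effect.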 As to conditions: ME-180 (cervical carcinoma) SIE beta-lactamase reporter, IL-6 stimulated, 5 h; at 7.69 µM (top of the series) unless noted. A digest of the protocol: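 Normalization used AC90 stimulation (300 pM IL-6) and AC90 inhibition (125 nM pan-JAK inhibitor at 40 pM IL-6). The underlying signal is SIE-driven beta-lactamase in ME-180 cells after 5 h IL-6 exposure with compound.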

The target in experiment [9] is Mitogen-activated protein kinase 10 (Mus musculus) (UniProt Q61831). The experiment can be described thus: JNK3 AlphaScreen Assay (AID 530).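 Also: kinase came from lysate of stimulated human HepG2 cells; signal reports phosphorylation of biotinylated GST-cJun 1-79 at Ser73 with 10 µM ATP; % is scaled to controls: 0 for no effect and ±100 for the full control effect.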 As to conditions: JNK3 lysate, c-Jun phosphorylation; series mostly up to 57.1 µM. In short, it runs like this: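 Activity was read by AlphaScreen after JNK3-containing HepG2 lysate (cytokine pre-activated) phosphorylated biotinylated GST-cJun with 10 uM ATP at room temperature. Phospho-Ser73 cJun antibody with Protein-A acceptor beads provided detection.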
For orientation: Alpha assays give light when donor and acceptor beads are brought close together.

For experiment [10], the target named is Cytochrome P450 3A4 (Homo sapiens) (UniProt P08684). The experiment can be described thus: qHTS Assay for Activators of Cytochrome P450 3A4 (AID 885; active = well fitted curve in the direction sought with a large enough effect; an effect the other way counts as inactive or inconclusive; also: nearly all actives have a fitted effect of over 65% in size; also: potency is read from the fitted curve at half-maximal effect). As to conditions: recombinant CYP3A4, Luciferin-PPXE luminescence, 60 min; series mostly up to 57.1 µM. A digest of the protocol:
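Human CYP3A4 dealkylates Luciferin-PPXE to luciferin, which luciferase detection converts to light. Substrate was at its KM (25uM), buffer 200mM KPO4, reaction 60 min at RT.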

Experiment [11] in a line: NFAT Signaling Pathway (AID 444). As to conditions: Jurkat NFAT-bla M1, carbachol, beta-lactamase ratio, 5 h; at 7.69 µM (top of the series) unless noted. In short, it runs like this: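 Jurkat cells with NFAT-driven β-lactamase reporter and co-expressed M1 receptor, stimulated with carbachol (final 1 uM, ~EC50), compound titration, 5 h at 37 °C. CCF4 loaded 1 h at RT; 460/530 nm ratio gave %activity and AC50.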

The target of experiment [12] is Ubiquitin carboxyl-terminal hydrolase 1 (Homo sapiens) (UniProt O94782). Nature of the experiment: Inhibitors of USP1/UAF1: Pilot qHTS (AID 504865; active = well fitted curve in the direction sought with a large enough effect; an effect the other way counts as inactive or inconclusive;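 also: rhodamine fluorescence freed from ubiquitin-rhodamine substrate followed over time; top concentration of the series differs between compounds; % is scaled to controls: 0 for no effect and ±100 for the full control effect; nearly all actives have a fitted effect of over 35% in size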). As to conditions: purified USP1/UAF1, Ub-rhodamine cleavage fluorescence; series mostly up to 54.9 µM. In short, it runs like this:
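1nM USP1/UAF1 + cpd, 15 min RT; start w/ Ub-Rho 150nM final; kinetic FL 480/540 nm, 6 reads q60 s. Buffer 50mM HEPES pH 7.8, 0.5mM EDTA, 1mM TCEP, 0.01% Tween-20, 0.1 mg/ml BSA.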

Experiment [13] concerns the target Cytochrome P450 3A4 (Homo sapiens) (UniProt P08684). The experiment can be described thus: qHTS Assay for Inhibitors and Substrates of Cytochrome P450 3A4 (AID 884; active = well fitted curve in the direction sought with a large enough effect; an effect the other way counts as inactive or inconclusive; also: nearly all actives have a fitted effect of over 50% in size; also: potency is read from the fitted curve at half-maximal effect). Particulars: recombinant CYP3A4, Luciferin-PPXE luminescence; series mostly up to 57.1 µM. A digest of the protocol:
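Luminescent readout of luciferin produced by CYP3A4 (20 nM) dealkylation of Luciferin-PPXE, 25 uM (its KM). NADPH-driven reaction ran 60 min at RT after 10 min compound preincubation; data scaled to 57 uM ketoconazole as 100% inhibition.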

Cytochrome P450 1A2 (Homo sapiens), sequence (P05177 whole entry, looked up): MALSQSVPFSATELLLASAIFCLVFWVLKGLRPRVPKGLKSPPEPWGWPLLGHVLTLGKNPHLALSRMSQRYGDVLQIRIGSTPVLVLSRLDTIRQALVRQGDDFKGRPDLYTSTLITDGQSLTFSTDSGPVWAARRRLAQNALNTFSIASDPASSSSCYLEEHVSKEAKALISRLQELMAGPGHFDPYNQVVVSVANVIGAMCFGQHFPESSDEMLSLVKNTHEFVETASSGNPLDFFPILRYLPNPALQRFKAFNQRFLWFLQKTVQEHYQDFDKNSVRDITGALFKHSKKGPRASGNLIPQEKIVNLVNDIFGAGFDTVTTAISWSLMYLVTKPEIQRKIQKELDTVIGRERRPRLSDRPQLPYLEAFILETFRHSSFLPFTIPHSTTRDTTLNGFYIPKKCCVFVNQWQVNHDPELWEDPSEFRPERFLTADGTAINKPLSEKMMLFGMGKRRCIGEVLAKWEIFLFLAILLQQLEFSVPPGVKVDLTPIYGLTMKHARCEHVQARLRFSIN
3',5'-cyclic-AMP phosphodiesterase 4B (Homo sapiens), sequence (Q07343 whole entry, looked up): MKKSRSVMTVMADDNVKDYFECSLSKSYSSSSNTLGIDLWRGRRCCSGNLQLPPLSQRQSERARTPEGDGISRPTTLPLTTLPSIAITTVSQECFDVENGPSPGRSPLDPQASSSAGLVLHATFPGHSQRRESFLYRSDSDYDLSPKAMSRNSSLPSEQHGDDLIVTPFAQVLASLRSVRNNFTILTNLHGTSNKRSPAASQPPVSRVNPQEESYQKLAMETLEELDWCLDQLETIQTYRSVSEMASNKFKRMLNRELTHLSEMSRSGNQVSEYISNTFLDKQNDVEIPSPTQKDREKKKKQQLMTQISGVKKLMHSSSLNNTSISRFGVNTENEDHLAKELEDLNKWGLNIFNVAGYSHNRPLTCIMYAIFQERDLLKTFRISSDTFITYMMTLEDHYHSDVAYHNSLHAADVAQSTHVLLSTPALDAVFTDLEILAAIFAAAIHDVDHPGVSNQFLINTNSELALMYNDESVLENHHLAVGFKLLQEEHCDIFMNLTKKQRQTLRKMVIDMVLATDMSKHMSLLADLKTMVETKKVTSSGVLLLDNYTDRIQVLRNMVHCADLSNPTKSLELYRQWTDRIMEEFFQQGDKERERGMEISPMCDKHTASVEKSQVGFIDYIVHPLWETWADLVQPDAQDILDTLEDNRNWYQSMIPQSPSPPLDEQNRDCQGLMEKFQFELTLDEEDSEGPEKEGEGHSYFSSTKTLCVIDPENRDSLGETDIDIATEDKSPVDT
Glucocorticoid receptor (Homo sapiens), sequence (P04150 whole entry, looked up): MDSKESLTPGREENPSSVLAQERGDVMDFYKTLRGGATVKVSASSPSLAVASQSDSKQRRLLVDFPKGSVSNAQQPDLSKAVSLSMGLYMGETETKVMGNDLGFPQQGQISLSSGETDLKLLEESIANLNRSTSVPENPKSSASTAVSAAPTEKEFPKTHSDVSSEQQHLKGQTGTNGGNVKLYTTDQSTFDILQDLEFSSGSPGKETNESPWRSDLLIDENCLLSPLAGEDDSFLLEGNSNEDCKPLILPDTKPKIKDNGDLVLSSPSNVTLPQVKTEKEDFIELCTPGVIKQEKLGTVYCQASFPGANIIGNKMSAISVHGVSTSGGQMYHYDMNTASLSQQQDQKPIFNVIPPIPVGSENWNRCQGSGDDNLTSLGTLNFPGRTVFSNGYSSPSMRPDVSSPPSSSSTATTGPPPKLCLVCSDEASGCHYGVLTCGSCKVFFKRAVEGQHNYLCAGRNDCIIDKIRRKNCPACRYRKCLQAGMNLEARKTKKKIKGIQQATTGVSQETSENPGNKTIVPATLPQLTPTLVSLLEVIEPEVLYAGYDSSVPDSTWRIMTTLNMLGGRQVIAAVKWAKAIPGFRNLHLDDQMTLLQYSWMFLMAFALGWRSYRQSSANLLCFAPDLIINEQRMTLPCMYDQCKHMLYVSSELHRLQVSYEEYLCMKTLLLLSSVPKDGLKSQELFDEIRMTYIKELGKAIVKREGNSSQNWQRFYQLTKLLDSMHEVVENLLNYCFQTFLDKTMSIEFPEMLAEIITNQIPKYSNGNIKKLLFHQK
Cytochrome P450 3A4 (Homo sapiens), sequence (P08684 whole entry, looked up): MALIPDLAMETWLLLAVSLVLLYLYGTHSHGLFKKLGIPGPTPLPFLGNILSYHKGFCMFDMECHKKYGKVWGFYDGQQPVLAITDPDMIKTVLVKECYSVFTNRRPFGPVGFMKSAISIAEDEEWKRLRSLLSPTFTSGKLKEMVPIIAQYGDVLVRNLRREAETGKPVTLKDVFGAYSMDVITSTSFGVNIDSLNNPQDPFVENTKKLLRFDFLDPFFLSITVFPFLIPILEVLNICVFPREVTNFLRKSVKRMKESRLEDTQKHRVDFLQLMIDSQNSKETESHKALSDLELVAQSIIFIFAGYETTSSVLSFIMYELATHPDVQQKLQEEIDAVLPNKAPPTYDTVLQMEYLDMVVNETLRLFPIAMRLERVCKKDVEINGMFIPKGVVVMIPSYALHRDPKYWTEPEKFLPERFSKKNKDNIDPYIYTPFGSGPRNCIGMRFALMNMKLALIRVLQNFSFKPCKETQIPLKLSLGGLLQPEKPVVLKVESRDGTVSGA
Ubiquitin carboxyl-terminal hydrolase 1 (Homo sapiens), sequence (O94782 whole entry, looked up): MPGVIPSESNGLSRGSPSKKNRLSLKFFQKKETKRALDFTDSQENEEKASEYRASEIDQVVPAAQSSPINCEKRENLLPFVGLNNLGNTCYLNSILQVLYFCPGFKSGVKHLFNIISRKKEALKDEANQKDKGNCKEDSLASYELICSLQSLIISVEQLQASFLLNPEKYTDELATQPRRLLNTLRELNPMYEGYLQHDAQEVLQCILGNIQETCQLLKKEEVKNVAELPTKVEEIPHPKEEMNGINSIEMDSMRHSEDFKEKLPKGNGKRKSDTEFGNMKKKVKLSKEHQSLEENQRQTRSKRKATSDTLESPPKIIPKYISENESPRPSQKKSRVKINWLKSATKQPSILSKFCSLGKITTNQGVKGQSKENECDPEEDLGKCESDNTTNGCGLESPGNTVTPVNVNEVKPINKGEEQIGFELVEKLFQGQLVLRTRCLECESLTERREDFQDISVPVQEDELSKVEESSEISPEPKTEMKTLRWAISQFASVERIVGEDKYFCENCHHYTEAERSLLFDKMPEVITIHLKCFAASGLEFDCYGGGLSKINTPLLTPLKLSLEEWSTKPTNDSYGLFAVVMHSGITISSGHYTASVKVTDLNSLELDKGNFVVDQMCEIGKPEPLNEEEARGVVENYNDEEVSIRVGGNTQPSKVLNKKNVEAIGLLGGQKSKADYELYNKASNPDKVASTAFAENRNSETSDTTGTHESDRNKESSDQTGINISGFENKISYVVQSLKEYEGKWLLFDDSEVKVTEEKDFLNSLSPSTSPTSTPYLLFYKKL

Take `COCCn1c(=O)c(-c2cccs2)nc2cnc(Oc3cccc(Cl)c3)nc21`: the Potency in [1] is greater than 11.4 µM; in experiment [2] it was greater than 9.22 µM; in experiment [3] it was greater than 46 µM. Besides, the Potency result in [4] is “inactive”. Further, the result in experiment [5] was inactive.
Regarding `CCNc1ncc2nc(-c3cccc(C#N)c3)c(=O)n(C)c2n1`, the activity change, negative = inhibition in [6] is 15.2%. The Potency is 2.51 µM (active) in experiment [7], greater than 9.22 µM in experiment [2] and greater than 46 µM in [3]. In experiment [8], the activity, negative = inhibition was 30%. In addition, the Potency entry in experiment [9], in experiment [4] and in [10] was “inactive” throughout. Further, the outcome in experiment [5] was inactive.
As for `O=C(c1cnccn1)N1CCC2(CCCN(c3ccccn3)C2)CC1`, the activity change, negative = inhibition in [6] was -13%. Also, the Potency entry in [7], in [9], in experiment [4] and in experiment [10] was “inactive” each time. Also, the activity, negative = inhibition in [8] is 1.23%. Besides, the Potency in experiment [3] was greater than 46 µM. In addition, the result in experiment [5] was inactive.
Regarding `COc1ccc(NC(=O)N2CCCC3(CCN(C(=O)c4cccc(F)c4)CC3)C2)cc1`, the activity change, negative = inhibition was -26.5% in [6] and -25.3% in [11]. Also, the Potency entry in experiment [7], in experiment [9], in [4] and in experiment [10] was “inactive” throughout. Also, the activity, negative = inhibition in experiment [8] was -10.9%. For the same compound, in [3], the Potency is 29.5 µM (active). Also, the outcome in experiment [5] was inactive.
Turning to `Clc1ccccc1-c1nc(NCCN2CCOCC2)c2ccccc2n1`, the activity change, negative = inhibition was 16% in [6] and -7.69% in experiment [11]. The Potency in [7] is 12.6 µM (active); in experiment [2], greater than 46 µM; in experiment [3], greater than 46 µM. Moreover, the activity, negative = inhibition in [8] was -5.23%. Besides, the Potency entry in [9], in [4], in [10] and in experiment [12] was “inactive” throughout. In addition, the outcome in [5] was inactive.
As for `COc1cccc(Cn2c(=O)c(C)nc3cnc(OCc4ccccc4)nc32)c1`, the results for the Potency in [1], in [2] and in [3] were greater than 11.4 µM, greater than 9.22 µM and greater than 46 µM, respectively. Moreover, in experiment [11], the activity change, negative = inhibition is -16.9%. Further, the activity, negative = inhibition in experiment [8] was -3.44%. For the same compound, the Potency entry in experiment [9] is “inactive”. Further, the outcome in experiment [5] was inactive.
Turning to `O=c1c(-c2ccc(Cl)cc2)nc2cncnc2n1Cc1ccc(F)cc1`, the Potency in experiment [1] was greater than 11.4 µM; in experiment [2], greater than 9.22 µM; in [3], greater than 46 µM. Further, the activity change, negative = inhibition in [11] is 5.72%. Besides, the activity, negative = inhibition in experiment [8] is -2.95%. For the same compound, the Potency entry in experiment [9], in [4] and in [10] was “inactive” each time. Also, the outcome in experiment [5] was inactive.
Consider `O=C(Oc1ccccc1)N1CCC2(CC1)CCN(c1cccc(-c3ccccc3)c1)CC2`, for which the Potency was greater than 11.4 µM in [1], 12.6 µM (active) in experiment [7], greater than 46 µM in [3] and 7.94 µM (active) in [10]. In addition, the activity, negative = inhibition in [8] was -5.12%. The Potency entry in [9], in experiment [4] and in [13] was “inactive” in each case. Further, the result in experiment [5] was inactive.
For `COc1ccc(Oc2ncc3ncc(=O)n(CCc4ccccc4)c3n2)cc1`, the activity change, negative = inhibition in [6] was -14.7%; in [11], -16.6%. The Potency in experiment [7] was 0.631 µM (active); in experiment [2], greater than 9.22 µM; in experiment [3], greater than 46 µM; in experiment [13], 1.26 µM (active). For the same compound, in [8], the activity, negative = inhibition was 3.46%. Also, the Potency entry in experiment [9] and in experiment [10] was “inactive” in each case. The outcome in experiment [5] was inactive.
